# Assay results as given in PubChem BioAssay (NCATS).
# Results filed as inconclusive are left out. The source made the active and inactive calls. Calls come from the whole dose curve; as a rule, active = well fitted inhibition curve with a large enough effect; inconclusive = small, poorly fitted or top-dose-only effect; inactive = flat fitted curve, though single readings scatter. Where a SMILES comes first, the peptide text is derived from it. [ ]: non-standard residue; d: D form. PhLac = O=C(O)[CH](O)Cc1ccccc1; NMeV = CN[CH](C(=O)O)C(C)C
# Molecular target: Glutathione peroxidase 1 (Homo sapiens) (UniProt P07203)
# Assay: Primary qHTS Assay for Inhibitors of Recombinant Selenoprotein Glutathione Peroxidase 1 (GPX1) (AID 1845191); note: nearly all actives have a fitted effect of over 65% in size
# Settings: recombinant GPX1, GR-coupled NADPH fluorescence, 15 min; series mostly up to 48.8 µM; activity, negative = inhibition: at the top concentration
# Outline: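 GR-coupled assay: compounds preincubated 30 min at room temperature with GPX1, then reaction started with CHP; final 10 nM GPX1, 1 mM GSH, 0.5 mM CHP, 0.5 mM NADPH, 100 nM GR, 0.01% BSA, pH 7.5 Tris buffer. NADPH fluorescence (340/450 nm) read at 0 and 15 min.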
# % is set by controls: 0 for no effect and ±100 for the full control effect.
# Sequence of Glutathione peroxidase 1 (Homo sapiens) (P07203 whole entry, looked up): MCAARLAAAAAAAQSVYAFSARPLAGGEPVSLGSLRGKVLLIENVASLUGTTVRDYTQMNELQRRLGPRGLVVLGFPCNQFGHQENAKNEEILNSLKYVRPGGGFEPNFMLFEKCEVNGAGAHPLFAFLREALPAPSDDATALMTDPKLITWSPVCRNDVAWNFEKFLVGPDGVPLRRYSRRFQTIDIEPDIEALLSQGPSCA
SMILES,outcome,"activity, negative = inhibition",Potency
CC1=CC[C@]2(C(=O)O[C@@H]3O[C@H](CO[C@@H]4O[C@H](CO)[C@@H](O[C@@H]5O[C@@H](C)[C@H](O)[C@@H](O)[C@H]5O)[C@H](O)[C@H]4O)[C@@H](O)[C@H](O)[C@H]3O)CC[C@]3(C)C(CCC4[C@@]5(C)C[C@@H](O)[C@H](O)[C@@](C)(CO)C5CC[C@]43C)C2C1C (some centres undefined),inactive [at 15.3 µM],,
O=C(NN1CCCCC1)c1nn(-c2ccc(Cl)cc2Cl)c(-c2ccc(C#Cc3ccc(C(F)(F)F)cc3)s2)c1CNS(=O)(=O)N1CCCC1,inactive,,
CC[N+](C)(C)Cc1ccccc1Br,,-7.53% (inactive),
C=C1CC[C@H]2[C@@](C)(CCC[C@@]2(C)C(=O)O)[C@@H]1CCC(C)CCO (some centres undefined),inactive [at 27.7 µM],,
COc1ccc(C(OC2OC(CO)C(O)C(O)C2O)C(C)O)cc1 (centres undefined),inactive [at 27.7 µM],,
CC(=O)O[C@@H]1[C@H]2[C@@H](OC(=O)c3ccccc3)[C@@H](C)C[C@]2(O)[C@H](OC(C)=O)[C@@]2(C)[C@@H]3CC(C)(C)C(=O)[C@]3(OC(C)=O)C[C@@]12C,inactive [at 15.3 µM],,
C[C@@H]1C[C@H](O[C@@H]2O[C@H](CO[C@@H]3OC[C@](O)(CO)[C@H]3O)[C@@H](O)[C@H](O)[C@H]2O)CC(C)(C)[C@H]1/C=C/[C@@H](C)O,inactive [at 27.7 µM],,
CCCCNC(=O)[C@@H]1Cc2ccccc2N1C(=O)[C@@H](N)CC,inactive,,
COC12CC3C(C(C)C1=CC(=O)O2)C(O)C(OC(C)=O)C1C(C)(C)C(OC(C)=O)CCC31C (centres undefined),,-0.686% [at 27.7 µM] (inactive),
CC(/C=C/C1(O)C(C)(C)CC(O)CC1(C)O)OC1OC(CO)C(O)C(O)C1O (centres undefined),inactive [at 27.7 µM],,
COc1ccc2c3c1O[C@H]1C[C@@H](O)C=C[C@@]31CCN(C)C2,,,inactive
C=C(C)[C@@H](C)[C@H]1O[C@]23C[C@]4(CO2)C(CCC2[C@@]5(C)CC[C@H](O[C@@H]6OC[C@H](O)[C@H](O[C@@H]7O[C@H](CO)[C@@H](O)[C@H](O)[C@H]7O)[C@H]6O[C@@H]6O[C@@H](CO)[C@H](O)[C@H]6O)C(C)(C)C5CC[C@]24C)C3[C@@](C)(O)[C@@H]1OC(C)=O (some centres undefined),,-12% [at 15.3 µM] (inactive),
C[C@@H]1C(=O)O[C@H]2CC34[C@H]5C[C@@H](C(C)(C)C)C36[C@@H](OC(=O)[C@@H]6O)OC4(C(=O)O5)[C@]21O (some centres undefined),inactive,,
CC(C)CC(=O)OC[C@H]1O[C@@](COC(=O)CC(C)C)(O[C@H]2O[C@H](CO)[C@@H](O)[C@H](O)[C@H]2O)[C@@H](OC(=O)CC(C)C)[C@@H]1OC(=O)CC(C)C,inactive [at 15.3 µM],,
C[C@]12CC[C@@H]3c4ccc(O[C@@H]5O[C@H](C(=O)O)[C@@H](O)[C@H](O)[C@H]5O)cc4CC[C@H]3[C@@H]1CCC2=O,inactive,,
CC(C)C(C(=O)N1CCCC1C(=O)O)N(C)C(=O)C(O)Cc1ccccc1 (centres undefined) (H-[PhLac]-[NMeV]-Pro-OH; configuration not given here),inactive [at 27.7 µM],,
C/C=C/C=C/C=C/C(=O)O[C@@H]1C=C(CO)C(O)(C(=O)O)[C@@]2(C)CCCC(C)(C)[C@H]12 (some centres undefined),inactive [at 27.7 µM],,
C[C@@H]1CC[C@]2(C)C3(C)CC[C@@]2(OC3=O)[C@@]12C[C@H](c1ccoc1)OC2=O,inactive [at 27.7 µM],,
COc1ccc([C@H]2Cc3cccc(O)c3C(=O)O2)cc1,inactive,,
C[C@@H]1O[C@@H](O[C@@H]2[C@@H](O)[C@H](O[C@@H]3[C@@H](O)[C@@H](O)[C@H](O[C@H]4[C@H](OC(=O)[C@]56CCC(C)(C)C[C@H]5C5=CCC7[C@@]8(C)C[C@H](O)[C@H](O[C@@H]9O[C@H](C(=O)O)[C@@H](O)[C@H](O)[C@H]9O)[C@@](C)(CO)C8[C@H](O)C[C@@]7(C)[C@]5(C)CC6)OC[C@H](O)[C@@H]4O)O[C@H]3C)OC[C@H]2O)[C@H](O)[C@H](O)[C@H]1O (some centres undefined),inactive [at 9.52 µM],,

SMILES,outcome,"activity, negative = inhibition",Potency
O=C(CCO[C@@H]1O[C@H](CO)[C@@H](O)[C@H](O)[C@H]1O)c1ccc(O)cc1,,-12.4% [at 27.7 µM] (inactive),
CC1=CC(=O)CC(C)(CO[C@@H]2O[C@H](CO)[C@@H](O)[C@H](O)[C@H]2O)C1(O)/C=C/C(C)=C/C(=O)O (some centres undefined),inactive [at 27.7 µM],,
CC(/C=C/C1(O)C2(C)COC1(C)CC(=O)C2)O[C@@H]1O[C@H](CO)[C@@H](O)[C@H](O)[C@H]1O (some centres undefined),inactive [at 27.7 µM],,
Clc1cc(Cl)c(OCC#CI)cc1Cl,inactive,,
Cc1cc(C(=O)NNCc2ccccc2)no1,inactive [at 98.3 µM],,
C/C=C1/[C@H](O[C@@H]2O[C@H](CO)[C@@H](O)[C@H](O)[C@H]2O)OC=C(C(=O)OC)[C@H]1CC(=O)O[C@@H]1O[C@H](CO)[C@@H](O)[C@H](O)[C@H]1O,,-10.5% [at 15.3 µM] (inactive),
OC[C@H]1O[C@@H](n2cnc3c(NCc4ccc(O)cc4)ncnc32)[C@H](O)[C@@H]1O,,-7.41% (inactive),
CCC(=O)N[C@@H]1Cc2ccccc2[C@H](c2ccccc2)C1,,4.85% (inactive),
CC(C)C1=CC2=CCC3[C@](C)(CCC[C@@]3(C)C(=O)O)C2CC1O (some centres undefined),,-7.76% [at 27.7 µM] (inactive),
CCn1c2ccccc2c2cc(CNC)ccc21,,,inactive
C=CC(C)(C)C12CC3C(=O)NC(Cc4cnc[nH]4)C(=O)N3C1Nc1ccccc12 (centres undefined),,-14.5% [at 27.7 µM] (inactive),
C=C1CC[C@H]2[C@@](C)(CCC(O)[C@@]2(C)CO)[C@@H]1C/C=C(/C(=O)O)C(O)CO (some centres undefined),inactive [at 27.7 µM],,
COc1cccc2c1CCC[C@H]2CN(C)CCc1ccc2ccoc2c1,,-28% (inactive),
COc1cc(C/C(=C/NC(C)=O)N(CC(=O)Cc2ccccc2)C(C)=O)cc2c1OCO2,inactive [at 27.7 µM],,
C=C1C(=O)OC2/C=C(\C)CC/C=C(\C(=O)O)CC/C=C(\C)CCC12 (centres undefined),,4.73% [at 27.7 µM] (inactive),
CNC(=O)c1ccc2cc([C@@]3(O)CCn4cncc43)ccc2c1,,0.23% (inactive),
Cc1cn2c(N)c(Cl)cc(C(=O)NCC3CCN(CC(C)C)CC3)c2n1,,2.07% (inactive),
CCCn1cnc2c(NCc3ccccc3)nc(N[C@H](CC)CO)nc21,,4.44% (inactive),
CCOC(=O)[C@H](CCc1ccccc1)CC1(C(=O)N[C@H]2CCc3ccccc3N(CC(=O)O)C2=O)CCCC1,,-5.88% (inactive),
